High-throughput results: PubChem BioAssay, several laboratories
In the library only some 1.6% were active in any assay of this set; here they are far more common.
Sa RN4220 lethal: kills Staphylococcus aureus RN4220; S. aureus RN4220 growth, OD600, 16 h; inhibition, % (no concentration beside the values); 330,000 tested, 0.33% active; AID 1259311; in the data active means inhibition above about 85%;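 further: plate controls were untreated cells for no effect and reference antibiotic for full effect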
BJeLR viability: BJeLR cell viability loss. BJeLR (HRASV12) viability, CellTiter-Glo ATP luminescence, 48 h. inhibition, % (concentration not given with the values). 300,000 tested, 0.17% active. AID 1554; in the data active means inhibition above about 50%
ugtP null kill: kills S. aureus RN4220 lacking UgtP; S. aureus RN4220 ugtP deletion, OD600 growth, 16 h; growth inhibition, % (test concentration not listed); 330,000 tested, 0.54% active; in the data active means growth inhibition above about 68%;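 further: plate controls were untreated wells for no effect and antibiotic for full effect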
CCHF vOTU inh-1: CCHFV vOTU protease inhibition; Pep-AMC fluorescence; inhibition, % at 11.5 µM; 370,000 tested, 0.55% active; further: 0% = vehicle wells with enzyme and 100% = no enzyme wells
PfHsp40 yeast: restores yeast growth despite PfHsp40 toxicity | S. cerevisiae expressing PfHsp40, growth rescue, ATP luminescence | growth rescue, % at 12.5 µM | 340,000 tested, 0.68% active; in the data active means growth rescue above about 28%, passing the limit was not always enough;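 further: yeast W303a lacking pdr1 and pdr3 grown in galactose medium; growth measured after three days at 30 °C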
CCHF vOTU inh-2: confirmation of CCHF virus vOTU protease inhibitors | shares compounds with CCHF vOTU inh-1 | Recombinant CCHFV vOTU, Pep-AMC fluorescence | inhibition, % at 11.5 µM | 1,900 tested, 17% active
* marks the source's active call; other numbers are inactive results; · = no result given. Unless noted, no stated cut-off is given here; in the data, active means inhibition above about 30%; inactive means the rest.

SMILES	Sa RN4220 lethal	BJeLR viability	ugtP null kill	CCHF vOTU inh-1	PfHsp40 yeast	CCHF vOTU inh-2
CCc1ccc2c(CN3CCN(S(=O)(=O)c4ccccc4F)CC3)cc(=O)oc2c1	2.2	·	8.7	8.7	0.5	·
NC(=S)NNc1cccc2cccnc12	11.9	-2.0	14.9	101.2*	-1.6	33.6*
CCCCCCCCCCCCCCCCn1cc[n+](C)c1	100.7*	16.3	99.5*	39.1*	2.9	50.5*
CC(C)(O)CCCC(C)(O)c1ccc(C(=O)O)cc1O (stereo not drawn)	1.4	-6.1	1.4	-2.5	54.9*	·
Cc1nc2c(C(=O)NCCC(C)C)c[nH]n2c(=O)c1Cc1ccccc1F	-8.9	3.5	-12.8	40.7*	0.5	12.1
O=c1[nH]c(=S)[nH]c2c1C(c1cccc(C(F)(F)F)c1)OC(CCc1ccccc1)C2 (stereo not drawn)	·	·	·	42.1*	·	-11.2
NC(=O)c1snnc1-c1ccccc1	2.4	-3.1	-1.8	-19.3	-1.7	·
OC(c1ccccc1)(c1ccccc1)C1CCN(CCCOc2cccc(Cl)c2)CC1	·	·	·	37.5*	·	-0.9
O=C(Nc1nnc(C2=COCCO2)o1)c1ccc(F)cc1	16.2	0.1	-5.0	10.4	-1.2	·
COC(=O)c1ccc2c(c1)C(C)(C)C(C=Cc1ccc(OC)c(OC)c1OC)=[N+]2C	10.2	·	-7.3	·	·	·
Cc1ccc(O)c(-c2cc(-c3ccccc3[N+](=O)[O-])[nH]n2)c1	-2.8	-2.2	-20.7	3.1	11.7	·
Cc1onc(-c2ccccc2)c1C(=O)NN=Cc1cccs1	2.2	·	3.7	·	·	·
C=CCn1c(SCn2nnc3ccccc3c2=O)nnc1-c1ccc(Br)cc1	3.4	-5.7	3.6	12.8	114.3*	·
O=C(NCc1nnc(SCc2ccc(F)cc2)n1-c1ccc(F)cc1)C12CC3CC(CC(C3)C1)C2	2.4	1.8	-19.4	34.3*	2.8	-9.3
CC(=O)OC1C(Oc2c(O)c(C)c3c4c2C(C)CCC4C(C)CC3C=C(C)C)OCC(O)C1O (stereo not drawn)	-7.8	·	-15.0	·	·	·
O=C1C(Cl)=C(Nc2ccccc2)C(=O)c2ccccc21	56.0	8.5	19.9	22.1	-0.5	·
CCOc1ccc(NC(=O)CC(=O)Nc2ccc(OCC)cc2)cc1	-0.3	8.1	-3.9	-5.6	0.0	·
COC(=O)[C@]1(Cc2ccccc2)N[C@H](CN(C)C(=O)Nc2ccccc2)[C@@H]2C(=O)N(Cc3ccccc3)C(=O)[C@@H]21	-0.4	·	-2.1	36.9*	3.5	-24.8
CC(C)C[C@@H](CN1CCC[C@@H]1CN1C(=S)NC[C@@H]1Cc1ccc(O)cc1)N1C[C@H](Cc2ccc(O)cc2)N(CC2CCCCCC2)C1=S	·	·	·	32.4*	·	-17.0
CCOc1ccc(NC(=O)CNS(=O)(=O)c2c(C)cc(C)cc2C)cc1	-1.6	-1.0	-1.0	42.6*	-1.3	-15.6
CC(C)Cn1c(N)c(C(=O)COC(=O)c2c(O)c(Cl)cc(Cl)c2Cl)c(=O)n(C)c1=O	6.6	·	-13.9	41.1*	-1.0	-5.3
Cc1ccc(S(=O)(=O)Nc2ccc(O)c3ccccc23)c(C)c1	12.0	9.4	-4.0	66.2*	-0.7	-18.9
Cc1cc2cc(C(c3nnnn3Cc3ccco3)N3CCc4ccccc4C3)c(=O)[nH]c2cc1C (stereo not drawn)	14.5	0.7	-0.2	61.4*	-0.6	-10.1
C#CCOCCOCCOCCNc1nc(N2CCOCC2)nc(N2CCN(C(=O)C(CCCCN)n3cc(C(N)CC(C)C)nn3)CC2)n1 (stereo not drawn)	0.8	·	-11.4	·	·	·
C#CCNC(=O)C[C@@H]1C[C@@]2(C(=O)OCC)CCCC=C2N(CCCCCCCC)C1=O	·	·	·	30.8*	·	15.3
SMILES	Sa RN4220 lethal	BJeLR viability	ugtP null kill	CCHF vOTU inh-1	PfHsp40 yeast	CCHF vOTU inh-2
CC1CC2=C(CC1C=NNC(N)=S)C(C)(C)CCC2 (stereo not drawn)	-3.1	·	-19.8	·	·	·
O=C(Cc1ccc(Cl)cc1)NCCc1c[nH]c2ccccc12	·	-20.3	·	-13.7	-1.2	·
OC(c1ccccc1)(c1ccccc1)C1CCN(CCCOc2ccc(OC(F)(F)F)cc2)CC1	·	·	·	30.7*	·	-0.6
O=C(COC(=O)c1ccc([N+](=O)[O-])s1)Nc1ccc(Cl)cn1	6.3	-0.9	-18.7	40.9*	-0.7	51.1*
Cc1c(C(C)(C)C)sc(=NS(=O)(=O)c2ccccc2)n1C	7.2	·	10.6	·	·	·
Cc1nnc(C)n1N=Cc1cccn1C	4.9	·	8.6	·	·	·
O=C(/C(C=Nc1ccc(F)cc1)=C(/O)c1ccco1)C(F)(F)F	6.2	-5.0	4.0	32.7*	-0.2	-6.2
Oc1ccccc1C=NN1CCCCC1	10.2	·	1.3	·	·	·
COc1cccc(C=Nn2c(C3CCCCC3)n[nH]c2=S)c1O	4.3	·	7.9	·	·	·
CC(=O)OC1CC[C@@]2(C)C(CCC3C2CC[C@@]2(C)C3CC2C(C)(C)O)C1 (stereo partly drawn)	-0.3	·	22.7	·	·	·
Cc1ccc(C)c(S(=O)(=O)Nc2ccc(O)c(C(=O)O)c2)c1	2.2	-11.7	7.1	-3.0	-0.7	·
Cc1ccc(C=NNC(=O)c2nnn(-c3nonc3N)c2CN(C)C2CCCCC2)cc1	1.9	·	5.8	·	·	·
Cc1cc(C(=O)Nc2cccc3c2OC(CN(C)S(C)(=O)=O)C(C)CN(C(C)CO)C3=O)n(C)n1 (stereo not drawn)	9.6	·	0.6	·	·	·
O=C(Cn1cnc2c(OCc3ccccc3)ncnc21)NCCCN1CCCC1=O	2.8	·	5.4	30.1*	-1.0	3.1
CN(Cc1c(C(=O)NN=Cc2ccccc2)nnn1-c1nonc1N)C1CCCCC1	5.9	·	-2.7	·	·	·
CC(=O)Nc1ccc(NC(=O)C2(C)Cc3c(-c4cccc(C(F)(F)F)c4)ccnc3O2)cc1 (stereo not drawn)	·	·	·	2.3	·	·
CC12C=CC(=O)C=C1CCC1C2C(=O)CC2(C)C(=O)CCC12 (stereo not drawn)	3.8	·	4.6	7.2	-1.1	·
CCCCCCCN1C(Nc2ccccc2)=NCC1Cc1ccccc1 (stereo not drawn)	-2.6	·	-2.8	·	·	·
CN1CCN(C=Nc2sc3c(c2C#N)CCCCC3)CC1	9.6	·	18.6	·	·	·
Cc1ccc(NC(=O)CSc2nnc(-c3cc(-c4ccc(Cl)cc4)n[nH]3)n2N)cc1	·	·	·	99.1*	·	-1.3
O=S(=O)(Cc1ccccc1)NCc1cccnc1	5.8	-0.4	10.7	-4.4	-0.7	·
O=C(NCc1ccccc1)c1nc2c(nnn2Cc2cccc(Cl)c2)c(=O)[nH]1	10.8	3.4	-10.5	44.6*	1.7	7.4
COc1ccc(OC)c(S(=O)(=O)Oc2ccc(N)c3ccccc23)c1	6.6	-0.4	-7.1	29.8*	-0.8	-13.8
